PP1 inh = PP1-alpha phosphatase inhibitors, primary screen, counter-screen for PP5 inhibitor project, biochemical, fluorescence, OMFP substrate, single point. actives 0.9% (n = 320,000). AID 2235, 2010. inhibition, % at 6.7 µM. Serine/threonine-protein phosphatase PP1-alpha catalytic subunit (Homo sapiens), P62136. purified PP1alpha;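 active = inhibition above the mean inhibition of all tested compounds plus 3 SD, computed separately for each screening campaign, cut at about 15% in these data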
Target sequence (P62136 whole entry, looked up): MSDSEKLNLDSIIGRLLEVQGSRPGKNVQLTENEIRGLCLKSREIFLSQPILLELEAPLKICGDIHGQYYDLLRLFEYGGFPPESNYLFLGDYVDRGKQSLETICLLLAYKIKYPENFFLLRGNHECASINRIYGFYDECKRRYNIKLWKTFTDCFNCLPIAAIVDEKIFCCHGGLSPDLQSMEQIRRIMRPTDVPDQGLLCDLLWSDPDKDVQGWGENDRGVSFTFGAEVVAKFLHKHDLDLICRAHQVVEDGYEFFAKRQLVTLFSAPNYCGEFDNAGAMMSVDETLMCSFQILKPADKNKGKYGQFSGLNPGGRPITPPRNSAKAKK
Beta cell apopt = inhibitors of cytokine-induced beta cell apoptosis, primary screen, luminescence; INS-1E cytokine-induced death, ATP luminescence, 48 h; percent of positive-control rescue, neutral wells zero; protection from apoptosis, % (test concentration not listed); actives 0.8% (n = 300,000); AID 435005, 2010;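 active = Every replicate reaches about 75%, or at least half do and their mean reaches it too, limit read from the data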;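 also: 0% = cytokine-treated negative control wells and 100% = positive control rescue; higher means more ATP so stronger rescue from cytokine killing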
CSC inhib = cancer stem cell viability inhibitors, primary screen, luminescence; actives 1.1% (n = 300,000); cancer stem cell-like cells viability; AID 2717, 2010; inhibition, % at 7.5 µM; in the data active = inhibition above about 75%; tested in HMLE shEcad cells
Calb FLC = C. albicans growth inhibition with fluconazole, primary screen, CaCi-2 strain, Alamar Blue fluorescence; C. albicans CaCi-2 (fluconazole-resistant clinical isolate) + fluconazole, 48 h; growth inhibition, % (no concentration beside the values); actives 0.57% (n = 300,000);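 active = growth inhibition above about 58% in most replicates, limit read from the data, passing the limit was not always enough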;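 also: all wells also contain fluconazole at 8 µg/ml as a sub-toxic cotreatment; 0% = median of DMSO wells and 100% = median of geldanamycin control wells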
PP5 inh = PP5 phosphatase inhibitors, primary screen, biochemical, fluorescence; inhibition, % at 6.7 µM; actives 0.18% (n = 320,000); purified PP5c, OMFP substrate fluorescence;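 active = inhibition above the campaign's mean inhibition across all tested compounds plus 3 SD, cut at about 9.5% in these data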;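 also: 0% = DMSO only and 100% = 100 µM cantharidin control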
Mdm2 MdmX PPI = inhibitors of human Mdm2-MdmX association, primary screen, cell-based, luminescence, split luciferase, SaOS-2, uHTS; Protein Mdm4 (Homo sapiens) + E3 ubiquitin-protein ligase Mdm2 (Homo sapiens), …; SaOS-2 split-luciferase Mdm2/MdmX complementation; inhibition, % at 8 µM; actives 3% (n = 330,000); AID 485346, 2010;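 active = inhibition of at least 50% at 8 µM in the primary screen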
Mdm2 MdmX conf = Mdm2-MdmX complex disruptors, retested hits, confirmation, luminescence, single concentration. shares compounds with Mdm2 MdmX PPI. Mdm2-MdmX binding, luminescent assay. inhibition, % at 8 µM. actives 55% (n = 10,000). AID 489028, 2010; in the data active = inhibition above about 40%
Full FLuc ctr = full-length luciferase signal inhibition, confirmation, counter-screen for Mdm2/MdmX interaction inhibitor project, cell-based, single concentration, SaOS-2. AID 504607, 2011. actives 77% (n = 6,200). inhibition, % at 8 µM. shares compounds with Mdm2 MdmX PPI. SaOS-2 full-length luciferase counterscreen, luminescence;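 active = mean inhibition at 8 µM reaching about 37%, which flags the compound as non-specific, limit read from the data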;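 also: p53-null SaOS-2 cells with luciferase driven by a doxycycline-inducible promoter; compound on cells about two nights before reading with doxycycline added after day one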
* = called active by the depositor; ? = inconclusive; / = not tested or not shown. The list is not random: actives were taken first. Their share in the collection is about 4.9%.

SMILES | PP1 inh | Beta cell apopt | CSC inhib | Calb FLC | PP5 inh | Mdm2 MdmX PPI | Mdm2 MdmX conf | others
Cc1[nH]n(-c2ccccc2)c(=O)c1/C=N/NC(=O)c1cccc([N+](=O)[O-])c1 | -2 | -2 | 5 | / | 2 | 52* | 44* | Full FLuc ctr=6
Cc1cc(N2CCOCC2)n2ncc(-c3ccc(Cl)cc3)c2n1 | -4 | -2 | 21 | 13 | -1 | 62* | 74* | Full FLuc ctr=195*
CCOC(=O)Cc1cc(=O)n2[nH]cc(-c3cccc(Br)c3)c2n1 | 5 | 1 | 27 | 10 | 0 | 14 | /
CCCCN1C=CC(=C2C(=O)c3ccccc3C2=O)C=C1 | -3 | 38 | 68 | 11 | 0 | 84* | 79* | Full FLuc ctr=53*
CCOC(=O)c1c(-c2ccccc2)csc1NC(=O)c1cc(-c2ccccc2OC)on1 | -3 | 5 | 3 | -20 | -2 | -2 | /
O=C1c2cccc3cccc(c23)C(=O)N1c1nccs1 | -1 | 7 | / | -13 | 3 | -5 | /
Cc1cc(N2CCC(C)CC2)nc(-c2ccccc2O)n1 | 7 | 9 | 12 | 7 | 3 | 13 | /
COc1ccc([C@H]2CC(=O)C=C(c3cccc(CO)c3)C2)cc1 | -1 | -2 | 8 | / | 1 | 8 | /
Clc1ccc(CSc2nncn2-c2ccc3c(c2)OCCO3)cc1 | -2 | 0 | 75 | -2 | 1 | 51* | 60* | Full FLuc ctr=48*
COc1ccc(NC(=O)c2ccc3c(c2)n(C)c(=O)n3C)cc1 | 0 | / | -6 | 0 | 2 | 52* | 9
CNC(=S)N(Cc1ccc(Cl)cc1)Cc1cccs1 | 1 | 0 | -2 | -42 | 2 | -6 | /
Cc1ccc(/C=C2\SC(=S)N(CCCC(=O)Nc3cccnc3)C2=O)cc1 | 8 | / | 0 | -3 | 2 | 92* | 72* | Full FLuc ctr=5
O=C(COc1ccc2c(-c3ccccc3)cc(=O)oc2c1)Nc1cccnc1 | 3 | -4 | -6 | 3 | 1 | 68* | 42* | Full FLuc ctr=82*
COCc1ccc(-c2c(-c3ccc(OC)cc3)oc(=O)c3cc(OC)c(OC)cc23)cc1 | / | 16 | 23 | / | / | -25 | /
Nc1nccc(-c2ccc(-n3cnc4ccccc43)cc2)n1 | -6 | -11 | / | 2 | 0 | 70* | 56* | Full FLuc ctr=22
CCOC(=O)c1c(-c2ccccc2)oc2cc(CN(C)C)c(O)c(CN(C)C)c12 | 2 | -15 | 94* | -3 | -1 | 54* | 62* | Full FLuc ctr=48*
COc1cc(C(=O)NCC(c2cccs2)N2CCOCC2)cc(OC)c1OC (stereo not drawn) | 1 | / | 3 | 1 | 0 | 23 | /
O=C(Nc1ccccc1)Nc1ccccc1Br | -3 | 11 | 1 | 10 | 1 | -23 | /
Fc1ccc(-c2nnsc2Sc2ccccn2)cc1 | 1 | -2 | -3 | -21 | 0 | 40 | /
C=CCN(C(=O)CNC(=O)c1ccco1)C(C(=O)NC1CCCC1)c1ccc(OC)cc1 (stereo not drawn) | 1 | 2 | 29 | 4 | 2 | 8 | /
COc1cccc(-c2c(-c3cc(OC)cc(OC)c3)n(C)c3ccc(-c4cnc(N5CCOCC5)nc4)cc23)c1 | / | -3 | 42 | / | / | 71* | -6
Cc1ccc(NS(=O)(=O)c2ccc(-c3cnc(C4CC4)o3)cc2)c(C)c1 | 4 | 21 | ? | 12 | 2 | 77* | 56* | Full FLuc ctr=95*
CC(Sc1ccccc1)C(=O)N1CCN(S(=O)(=O)c2cccc(Br)c2)CC1 (stereo not drawn) | 4 | 2 | / | 10 | 2 | 31 | /
COC(=O)c1[nH]c2cc(OC)c(OC)cc2c1/C=N/Nc1ccccc1 | -3 | 5 | 53 | 2 | 5 | 79* | 25 | Full FLuc ctr=85*
CCCOc1ccc(NC(=O)CC2C(=O)N(CC)C(=S)N2CCCN2CCN(Cc3ccccc3)CC2)cc1 (stereo not drawn) | -3 | 13 | 25 | -30 | -1 | 81* | 46* | Full FLuc ctr=65*
SMILES | PP1 inh | Beta cell apopt | CSC inhib | Calb FLC | PP5 inh | Mdm2 MdmX PPI | Mdm2 MdmX conf | others
Cc1cc(NC(=O)CN2C(=O)/C(=C/c3cccc(Br)c3)SC2=S)no1 | 1 | -1 | -11 | 0 | -3 | -46 | /
Cc1ccc(C(=O)N/C(=C\c2ccc(-c3ccccc3[N+](=O)[O-])o2)C(=O)NCCCN(C)C)cc1 | 0 | 4 | -11 | 11 | 5 | 25 | /
COc1ccc(/C=C(/NC(=O)c2ccccc2Cl)C(=O)NCCCC(=O)O)cc1 | -5 | -5 | / | 13 | 0 | -4 | /
O=C(Nc1ccc(Nc2ccccc2)cc1)c1ccc(Cl)cc1 | 2 | 14 | 41 | 26 | 3 | 21 | /
COc1ccccc1NC(=O)C(C)OC(=O)Cc1ccsc1 (stereo not drawn) | / | / | / | / | / | 2 | /
Cc1ccc(OCC(=O)Nc2ccc(O)c(-c3nc4ccccc4o3)c2)cc1 | 4 | 7 | -8 | -3 | 2 | 92* | 47* | Full FLuc ctr=108*
COc1ccc(NC(=O)CN(C)C(=O)c2ccc(NS(=O)(=O)c3ccc(F)cc3)cc2)cc1 | -5 | -6 | -13 | -5 | -3 | 18 | /
N#CCSc1nc2c(sc(=S)n2Cc2ccco2)c(=O)n1-c1ccc(F)cc1 | 10 | 9 | 6 | 3 | 3 | 61* | 58* | Full FLuc ctr=32
COc1ccc(C2/C=C\CN(C(=O)C3CCCC3)[C@H](Cc3ccccc3)C(=O)N2Cc2ccc(F)cc2)cc1 (stereo partly drawn) | 8 | 11 | 11 | 26 | 5 | 18 | /
CCc1ccc(C(=O)NNC(=O)[C@H](C)NC(=O)c2ccco2)cc1 | / | -2 | 2 | / | / | 9 | /
COc1ccc(N=C2S/C(=C\c3ccc(OCC(=O)O)cc3)C(=O)N2CCc2c[nH]c3ccccc23)cc1 | / | / | / | 16 | / | 1 | /
Cc1c(C(=O)N/N=C/c2ccc(Cl)cc2)[nH]c2ccc(Cl)cc12 | 7 | 35 | 57 | 6 | 4 | 63* | 62* | Full FLuc ctr=91*
COCCNC(=O)/C(C#N)=C/C=C/c1ccccc1[N+](=O)[O-] | 0 | -24 | 21 | -1 | 0 | 53* | 54* | Full FLuc ctr=23
COc1ccc(CNCCC(c2ccccc2)c2ccc3c(c2)OCO3)cc1 (stereo not drawn) | 3 | 85* | 23 | 22 | 2 | 67* | 31

Bioassay records (PubChem)
